A selection follows.
aSyn 5UTR act: Activators via SNCA 5'UTR binding, MLPCN; alpha-synuclein 5'UTR reporter, activators screen; 300,000 compounds, 7.1% hits; AID 1814, 2009; activity score, % (tested at 7.5 µM), hits read low; in the data active means activity score below about -60%
Numbers without * were called inactive.

SMILES	aSyn 5UTR act
CNC(=O)c1ccc(-c2cc(C(F)(F)F)nn2C)s1	-142*
N#Cc1c(NC(=O)c2ccc([N+](=O)[O-])o2)sc2c1CCC2	-107*
CC(C)(C)c1cc(Cl)c(O)c(NC(=S)NC(=O)c2cccnc2)c1	80
O=C(/C=C/c1ccc(O)c(O)c1)NC(=O)c1ccccc1O	-145*
COc1cccc(N/C=C/c2onc(C)c2[N+](=O)[O-])c1	-151*
Cn1c(=O)c2c(nc(NCC3CCCC(CN)C3)n2Cc2ccc(Cl)cc2Cl)n(C)c1=O (configuration not stated)	-84*
Cc1cc(C(=O)NNC(=S)NC2CCCCC2)cs1	-77*
COc1ccccc1NC(=O)c1oc2ccc(C)cc2c1C	-203*
COc1ccc(C(=O)O/N=C(/c2ccccc2)c2ccncc2)cc1	-72*
COc1cc(CNc2ccc3[nH]c(=O)[nH]c3c2)ccc1OCc1ccc(Cl)cc1	-171*
O=C1N=C(N2CCCCC2)S/C1=C\c1ccc(Cl)cc1	-150*
O=C(O)c1cccc(N/N=C/C2=C(Cl)c3cc(Cl)ccc3SC2)c1	-103*
CCc1ccccc1NC(=O)c1cc(-c2cccc(O)c2)on1	-81*
COc1ccccc1NC(=O)N1CCC(c2nc3cc(C)c(C)cc3[nH]2)CC1	74
NC(=O)c1cc(Cc2ccccc2)sc1NC(=O)c1ccco1	-215*
CCC(=O)Oc1ccc(-c2cnc3ccccc3n2)cc1	-99*
Cc1onc(-c2ccccc2)c1C(=O)NC(=S)NNC(=O)c1ccc(O)cc1O	64
CN(C)S(=O)(=O)Oc1cccc(C(=O)Nc2ccccc2Cl)c1	-91*
CCN(CC)S(=O)(=O)c1ccc2oc(Nc3ccccc3)nc2c1	-129*
O=C(N/N=C1/CC2C=CCC12)c1ccc(Br)o1 (configuration not stated)	-83*
COP(=O)(OC)C(Nc1ccc(C)cc1)c1ccc([N+](=O)[O-])cc1 (configuration not stated)	-159*
O=c1cc(-c2ccc(Cl)cc2)[nH]c2ccccc12	-69*
O=C1CCCN1CCCNc1ncnc2c1cnn2-c1ccc(Cl)cc1	-152*
CSc1ccc(-c2sc(Nc3cccc4ccccc34)n[n+]2-c2ccccc2)cc1	-143*
COc1cc2[nH]c3c(=O)n4c(nc3c2cc1OC)SCCC4	-97*
SMILES	aSyn 5UTR act
O=C(CSc1nnc(-c2ccc(O)cc2)o1)Nc1ccccc1Br	-132*
COc1cc(OC)cc(C(=O)NCC(=O)OCc2nc3ccccc3s2)c1	-184*
Cc1ccc2oc(Nc3nc(C)c(C)c(C)n3)nc2c1	-99*
CC(=O)N(/N=C1\Sc2ccccc2C1=O)c1ccccc1C	-170*
O=C(Nc1ccc(-c2nc3ccccc3o2)cc1)c1cccnc1	-133*
O=C(Nc1ccc(F)cc1)c1c(Cl)nc2ccccn12	-111*
COCCOC(=O)c1[nH]c2c(c1C)C(=O)CC(c1cccs1)C2 (configuration not stated)	64
CCCOc1cccc(C(=O)Nc2ccc3c(c2)OCCO3)c1	-62*
O=C1C2C3C=CC(C4CC34)C2C(=O)N1/N=C/c1c[nH]c2ccccc12 (configuration not stated)	-141*
Cc1cc(C)c2cc(CN(CCO)C(=O)Nc3ccc(Cl)cc3)c(=O)[nH]c2c1	53
COc1ccc(-c2nc(C#N)c(NCCc3ccccc3)o2)cc1	-146*
O=C(Nc1ccc2nn(-c3ccccc3)nc2c1)c1cccs1	-178*
O=C(c1ccccc1)c1ccc(-c2ccc(O)cc2)cc1	-251*
CCOC(=O)c1c(C)[nH]c(C(=O)Nc2ccc(C)c(Cl)c2)c1C	-108*
CCOc1ccc(-c2c(=O)n(OCc3ccc([N+](=O)[O-])cc3)c3ccccc3[n+]2[O-])cc1	-178*
Cc1nn(-c2ccccc2)c(C)c1C(=O)Oc1ccccc1	-115*
Clc1ccccc1-c1nc(-c2ccccc2)n[nH]1	-214*
Cc1ccc(C(=O)Nc2ccc(Cl)cc2C)c(Cl)c1	-71*
Cc1ccc(CSc2nc3ccccc3cc2C=O)cc1	93
CC1CCCCN1C(=O)CSc1nnc(-c2ccc(Cl)s2)o1 (configuration not stated)	-69*
O=C(c1ccc2nc(N3CCCCC3)sc2c1)N1CCN(c2ccccn2)CC1	-112*
CCCC(=O)Nc1ccc(-c2csc(-c3cccnc3)n2)cc1	-114*
c1ccc(SCc2nc3ccccc3[nH]2)cc1	-133*
O=C(CNCc1cccs1)Nc1ccc(N2CCCCCC2)cc1	-63*
CCc1cc(CNC(=O)CCc2nnc(CCCc3ccccc3)o2)on1	-129*
SMILES	aSyn 5UTR act
Cc1ccccc1NC(=S)N=Nc1c(O)n(C)c2ccc(S(=O)(=O)N3CCOCC3)cc12	78
CN(Cc1nccn1C)C(=O)c1ccc2nc(Cc3ccccc3F)oc2c1	-126*
O=C(Nc1ccccc1)c1ccc(Br)o1	-73*
CCCCCCCCn1ccc(=N)cc1	62
O=C1CC(c2ccco2)CC2=C1C1c3ccccc3C(=O)N1c1ccccc1N2 (configuration not stated)	-114*
O=C(N/N=C/c1ccccc1[N+](=O)[O-])c1cccs1	-125*
O=C(Nc1ccccc1)OCCOc1ccccc1	-143*
Clc1ccc(/C=N/Nc2nc(Cl)nc3ccccc23)cc1	-172*
CCN1CCN(Cc2ccc(OCc3ccccc3)cc2)CC1	-77*
COc1ccc(Nc2oc(-c3ccc(Cl)cc3)nc2C#N)cc1	-77*
Cc1nn(C)cc1/C=C/C(=O)c1ccc(O)cc1	-229*
N#CCCN1CCN(C(=S)c2ccc(-c3ccc(Cl)cc3)o2)CC1	-88*
COc1ccc2nc(-c3ccc(Cl)cc3)cc(C(=O)O)c2c1	-72*
Nc1ccc(/C=C/C(=O)c2cccs2)cc1	-135*
O=C(COC(=O)c1ccccc1Cl)Nc1nccs1	-91*
CCOC(=O)C1(Cc2ccccc2Cl)CCN(C(=O)c2cc(C)on2)CC1	-83*
CN1C(=O)CSc2ccc(NC(=O)Nc3ccccn3)cc21	-116*
CNC(=O)c1sc(-c2ccc(Cl)cc2)nc1C	-187*
COc1ccc2nc(N3CCC(C)CC3)c(C#N)cc2c1	-175*
COc1ccc(N2C(=O)c3ccccc3NC23CCCCC3)cc1	-76*
S=C(c1ccc(-c2ccccc2Cl)o1)N1CCCCC1	-170*
CN(CCc1cnn(C)c1)Cc1cn[nH]c1-c1ccc(-c2ccccc2)cc1	-84*
Cn1cccc1C(=O)N/N=C/c1c(Cl)cccc1Cl	-100*
Cc1cccc(Nc2nc(-c3ccc(F)c(C)c3)cs2)n1	-249*
CCCC(C)C(=O)Nc1ccc2c(c1)OCCO2 (configuration not stated)	-77*
SMILES	aSyn 5UTR act
CCCc1c(C(=O)N/N=C/C(C)=C/c2ccccc2)nnn1-c1nonc1N	-67*
CC(=O)Nc1ccc2nc(-c3ccco3)[nH]c2c1	-73*
C(=N\Nc1nc2ccccc2[nH]1)/c1ccc2ncccc2c1	95
COc1ccc(C)cc1N(C(=O)COc1cccc(F)c1)c1nc2ccccc2s1	-110*
COc1cc(SC)ccc1C(=O)Nc1ccccc1C#N	-192*
Cc1ccc(C(=O)N/N=C\c2sccc2C)cn1	-75*
CCc1c(C(=O)Nc2ccc(C)c(C)c2)[nH]c(C)c1C(C)=O	-146*
CNC(=O)c1c(Cl)cnn1-c1ccc(C)cc1	-151*
O=C(Nc1ccc(Cl)cc1C(F)(F)F)c1ccc(Cl)cc1	-104*
O=C(Nc1cc2c(cc1Br)OCCO2)c1cccs1	-142*
C/C(=N\Nc1nc(C(C)(C)C)cs1)c1ccccc1	-160*
Cc1ccc(CC2CC(=O)N(Cc3ccco3)C2=O)cc1 (configuration not stated)	-129*
O=C(Nc1ccccc1)c1cnc2ccccc2n1	-116*
CN(C)c1ccc(C(=O)OCC(=O)N2CCCCCC2)cc1	-65*
